Active and inactive are the calls of the source. The calls were made as follows: active = hit-call score of the fitted dose curve at least 0.9, where 1 is the maximum; inactive = score below 0.9.
What was measured:
[1] = APR_HepG2_CellLoss_72hr: Apredica 72-hour HepG2 Assay for Cell Loss (AID 2282915); settings: high-content imaging
Summary of the method: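 HepG2 cells were exposed for 72 hr to compounds at 0.39–200 uM (ten concentrations, duplicate) in 0.5% v/v final DMSO. Nuclei were stained with Hoechst 33342 after 3.7% formaldehyde fixation, imaged at 20x, and counted; fits bidirectional versus DMSO.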

[2] = APR_HepG2_P-H2AX_72hr: Apredica 72-hour HepG2 Assay for H2AX Phosphorylation (AID 2282916); settings: imaging, actives raise or lower the signal;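 also: phospho-histone H2A.x immunostain intensity per cell marking DNA damage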
Summary of the method: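 Phospho-H2A.x imaging endpoint in HepG2 after 72 hr compound exposure (0.39–200 uM, duplicate wells). Activity derived by bidirectional curve fitting with DMSO as baseline.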

[3] = APR_HepG2_MitoMembPot_72hr: Apredica 72-hour HepG2 Assay for Mitochondrial Membrane Potential (AID 2282917); settings: imaging, actives raise or lower the signal
Summary of the method: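 HepG2 cells exposed 72 h to compounds at 0.39–200 uM (0.5% v/v DMSO, duplicates); MitoTracker Red CMXRos 250 nM loaded 30 min before 3.7% formaldehyde fixation, imaged by HCS fluorescence. Bidirectional fit versus DMSO.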

[4] = APR_HepG2_MitoticArrest_72hr: Apredica 72-hour HepG2 Assay for Mitotic Arrest (AID 2282918); settings: high-content imaging, actives raise or lower the signal
Summary of the method: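 High-content imaging of fixed human HepG2 cells after 72 h compound exposure (0.39–200 uM, duplicates, 0.5% DMSO); mitotic arrest scored from phospho-histone H3 and nuclear Hoechst staining relative to DMSO.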

[5] = APR_HepG2_MicrotubuleCSK_72hr: Apredica 72-hour HepG2 Assay for Microtubule CSK Stabilty (AID 2282919); settings: HepG2 microtubule cytoskeleton, high-content imaging, actives raise or lower the signal
Summary of the method: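 Ten-point dosing (0.39–200 uM, 0.5% DMSO) of HepG2 for 72 hr, with taxol as the cytoskeletal positive control. The cells were formaldehyde-fixed and then stained with alpha-tubulin/Cy5 and Hoechst. Imaging at 20x used a −2 um Z offset for tubulin.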

[6] = APR_HepG2_P-H2AX_24hr: Apredica 24-hour HepG2 Assay for H2AX Phosphorylation (AID 2282920); settings: high-content imaging, actives raise or lower the signal
Summary of the method: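 High-content imaging of phospho-histone H2A.x immunofluorescence, nuclei counterstained with Hoechst 33342, in fixed HepG2 cells. Compounds ran 0.39–200 uM in duplicate for 24 h, final DMSO 0.5%. Signal change fitted both directions against DMSO.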

[7] = APR_HepG2_StressKinase_72hr: Apredica 72-hour HepG2 Assay for Stress Kinase (AID 2282921); settings: HepG2 stress kinase (phospho-c-Jun) imaging, actives raise or lower the signal
Summary of the method: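 Stress kinase signal reflects nuclear phospho-c-Jun staining in fixed, permeabilized cells exposed 72 h to compound at 0.39–200 uM; DMSO-normalized, fitted for increases or decreases.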

[8] = APR_HepG2_StressKinase_24hr: Apredica 24-hour HepG2 Assay for Stress Kinase (AID 2282922); settings: HepG2 stress kinase (phospho-c-Jun) imaging, actives raise or lower the signal
Summary of the method: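 After 24 hr compound treatment (up to 200 uM, final DMSO 0.5% v/v), HepG2 cells are fixed and multiplex-labeled; phospho-c-Jun intensity is captured by high-content fluorescence imaging and analyzed relative to DMSO.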

[9] = APR_HepG2_p53Act_72hr: Apredica 72-hour HepG2 Assay for p53 Activation (AID 2282923); settings: high-content imaging, actives raise or lower the signal;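 also: average cellular p53 protein immunofluorescence intensity in HepG2 cells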
Summary of the method: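 Fixed-cell p53 staining (sheep primary, Cy5 secondary) measured by fluorescence imaging following 72 hr treatment at 0.39–200 uM in 0.5% DMSO; DMSO served as negative control and baseline.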

[10] = APR_HepG2_MitoMass_72hr: Apredica 72-hour HepG2 Assay for Mitochondrial Mass (AID 2282924); settings: high-content imaging, actives raise or lower the signal;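 also: MitoTracker Red CMXRos stain intensity per cell imaged as mitochondrial mass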
Summary of the method: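 Steps: treat HepG2 72 hr (0.39–200 uM, duplicate wells); load MitoTracker Red CMXRos, 250 nM, 30 min; fix with 3.7% formaldehyde, permeabilise with 0.5% Triton X-100; capture images, nuclei via Hoechst 33342; fit bidirectionally against DMSO.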

Measured: AC50

CC(C)(C)c1cc(C(C)(C)C)c(O)c(C(C)(C)C)c1
active: [1] 39.1 µM | [9] 0.357 µM
inactive: all other assays above

CCCCC[C@H](O)CC(=O)CCc1ccc(O)c(OC)c1
inactive: all assays above

CN1CCN(c2ccccc2/C=C2\SCCN(c3ccc(Cl)c(Cl)c3)C2=O)CC1
active: [1] 12.4 µM | [4] 4.25 µM | [5] 23.5 µM | [6] 32.7 µM | [7] 19.4 µM | [10] 109 µM
inactive: [2] | [8] | [9]

CC[C@H](C)[C@@H](C(=O)O)n1sc2ccccc2c1=O
inactive: all assays above

C[C@@H]1C[C@H]2[C@@H]3CCC4=CC(=O)C=C[C@]4(C)[C@@]3(F)[C@@H](O)C[C@]2(C)[C@@]1(O)C(=O)COP(=O)(O)O
inactive: [5] | [7] | [8]
active: [1] 6.32 µM | [2] 1.09 µM | [4] 1.12 µM | [6] 16 µM | [9] 1.45 µM | [10] 5.23 µM

O=[N+]([O-])c1ccc(O)cc1
inactive: all assays above

CC(=O)CC(C)(C)O
inactive: [3] | [7] | [10]
active: [1] 11 µM | [2] 0.032 µM | [4] 0.45 µM | [5] 0.0173 µM | [6] 19.8 µM | [8] 100 µM | [9] 0.0395 µM

CC#C[C@]1(O)CC[C@H]2[C@@H]3CCC4=CC(=O)CCC4=C3[C@@H](c3ccc(N(C)C)cc3)C[C@@]21C
inactive: all assays above

CCCCC(CC)COC(=O)CCCCC(=O)OCC(CC)CCCC (centres undefined)
inactive: all assays above

C=C(C)C(=O)OCCC(F)(F)C(F)(F)C(F)(F)C(F)(F)C(F)(F)C(F)(F)F
inactive: all assays above

CCC(C)(C)C1CCC(O)CC1 (centres undefined)
active: [1] 122 µM | [2] 112 µM | [4] 102 µM | [6] 114 µM | [9] 105 µM
inactive: [3] | [5] | [7] | [8] | [10]

COc1ccc([N+](=O)[O-])cc1N
inactive: all assays above

CC(=O)NC1(c2cccc(F)c2)CCN(CC[C@@]2(c3ccc(Cl)c(Cl)c3)CN(c3ccccc3)C(=O)CO2)CC1
active: [1] 21.3 µM | [2] 21.8 µM | [4] 14.8 µM | [5] 37.7 µM | [6] 39.3 µM | [7] 24 µM | [9] 18.7 µM
inactive: [3] | [8] | [10]

O=C(O)Cc1cc(I)c(Oc2cc(I)c(O)c(I)c2)c(I)c1
inactive: all assays above

Cc1cc(CCN2CCN(c3nsc4ccccc34)CC2)cc2c1NC(=O)CC2(C)C
active: [1] 30.9 µM | [2] 11.2 µM | [4] 39.7 µM | [5] 37.6 µM | [6] 22 µM | [9] 33.8 µM | [10] 29 µM
inactive: [7] | [8]

CC(C)(C)c1ccc(O)c(C(C)(C)C)c1
active: [1] 66 µM | [2] 36.5 µM | [6] 42.8 µM | [7] 56.6 µM | [8] 48.3 µM | [9] 20.3 µM
inactive: [3] | [4] | [5] | [10]

Nc1cccc2c(N)cccc12
active: [1] 83.1 µM | [2] 36.4 µM | [3] 17.3 µM | [4] 77 µM | [6] 42.9 µM | [7] 39.9 µM | [9] 67.5 µM
inactive: [5] | [8] | [10]

CC1=C(/C=C/C(C)=C/C=C/C(C)=C/C(=O)O)C(C)(C)CCC1
active: [1] 62 µM | [6] 86.8 µM | [10] 79.9 µM
inactive: all other assays above

CC(O)CO (centres undefined)
not listed: [3]
inactive: all other assays above

COCC(C)OCC(C)O (centres undefined)
inactive: all assays above

Oc1cccc(O)c1
inactive: all assays above

CCCCCCC(=O)O
not listed: [3]
inactive: all other assays above

CCCCCCCCOC(=O)CCCCCCCCC(=O)OCCCCCCCC
inactive: all assays above

NC(=O)N(O)[C@@H]1C=C[C@H](Oc2cccc(Oc3ccc(F)cc3)c2)C1
active: [1] 94.7 µM | [4] 85.4 µM | [6] 103 µM
not listed: [3]
inactive: all other assays above

CCCCCCCC(=O)O
inactive: all assays above

OC1CCC(C2CCCCC2)CC1 (centres undefined)
inactive: all assays above

O=C(/C=C/c1ccc(O)cc1)CC(=O)/C=C/c1ccc(O)cc1
active: [2] 32.1 µM | [7] 27.1 µM | [8] 100 µM | [10] 46.3 µM
inactive: all other assays above

COC(=O)CCCCC(=O)OC
inactive: all assays above

CCc1ccc(CCOc2ccc(CC3SC(=O)NC3=O)cc2)nc1 (centres undefined)
active: [1] 112 µM | [2] 103 µM | [4] 103 µM | [10] 57.6 µM
inactive: all other assays above

CCCCCCCCC(=O)O
not listed: [3]
inactive: all other assays above

c1ccc2cc3c(ccc4ccccc43)cc2c1
active: [1] 9.42 µM | [3] 73.6 µM | [4] 27.6 µM | [6] 51 µM
inactive: all other assays above

CCCCOCCO
inactive: all assays above

ClC1=C(Cl)C(Cl)(Cl)C(Cl)=C1Cl
not listed: [3]
inactive: all other assays above

c1ccc2c(c1)ccc1ccccc12
not listed: [3]
inactive: all other assays above

CN(C)C=O
not listed: [3]
inactive: all other assays above

CCc1nn(C2CCCCC2)c2cc(C3(C#N)CCC(C(=O)O)CC3)ccc12 (centres undefined)
active: [1] 33.3 µM | [2] 84 µM | [4] 80.7 µM | [9] 97.7 µM
not listed: [3]
inactive: all other assays above

COCC(C)O (centres undefined)
not listed: [3]
inactive: all other assays above

O=c1c(-c2ccc(O)cc2)coc2cc(O)ccc12
not listed: [3]
inactive: all other assays above

NC(=O)N1C(=O)C(C(=O)c2cc(Cl)cs2)c2cc(F)c(Cl)cc21 (centres undefined)
inactive: [8]
active: [1] 62.7 µM | [2] 64.7 µM | [4] 47.7 µM | [5] 39.2 µM | [6] 99.8 µM | [7] 67.4 µM | [9] 59 µM | [10] 54.4 µM

CCC(=C(c1ccc(O)cc1)c1ccc(OCCN(C)C)cc1)c1ccccc1
not listed: [3] | [9]
inactive: all other assays above
